Assay outcomes (PubChem)
A selection: hits, their analogues and other compounds. The true share with any hit is near 4.1%.
Mtb FBA inh – Mtb FBA enzyme inhibitors, primary screen, biochemical, fluorescence, strain H37Rv. Fructose-bisphosphate aldolase (Mycobacterium tuberculosis (strain ATCC 25618 / H37Rv)), …. purified M. tuberculosis FBA, fluorescence read-out. inhibition, % at 1 µM. 360,000 compounds, 2.3% hits. AID 588726, 2011;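 also: 0% = vehicle and 100% = reference inhibitor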
RecA splice inh – Mtb RecA intein splicing inhibitors, primary screen, biochemical, fluorescence, HTS; 290,000 compounds, 0.75% hits; cell-free RecA intein splicing; AID 2221, 2009; inhibition, % (concentration not given with the values); in the data active = inhibition above about 30%;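 also: 0% = vehicle wells and 100% = reference inhibitor control wells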
UGM FP inh – M. tuberculosis UGM enzyme inhibitors, primary screen, biochemical, fluorescence polarization, single point; UDP-galactopyranose mutase (Mycobacterium tuberculosis (strain ATCC 25618 / H37Rv)), …; purified UGM, fluorescence polarization probe displacement; inhibition, % at 10 µM; 320,000 compounds, 0.06% hits; AID 504406, 2011; in the data active = inhibition above about 10%, passing the limit was not always enough
Target sequence (P9WIQ1 whole entry, looked up): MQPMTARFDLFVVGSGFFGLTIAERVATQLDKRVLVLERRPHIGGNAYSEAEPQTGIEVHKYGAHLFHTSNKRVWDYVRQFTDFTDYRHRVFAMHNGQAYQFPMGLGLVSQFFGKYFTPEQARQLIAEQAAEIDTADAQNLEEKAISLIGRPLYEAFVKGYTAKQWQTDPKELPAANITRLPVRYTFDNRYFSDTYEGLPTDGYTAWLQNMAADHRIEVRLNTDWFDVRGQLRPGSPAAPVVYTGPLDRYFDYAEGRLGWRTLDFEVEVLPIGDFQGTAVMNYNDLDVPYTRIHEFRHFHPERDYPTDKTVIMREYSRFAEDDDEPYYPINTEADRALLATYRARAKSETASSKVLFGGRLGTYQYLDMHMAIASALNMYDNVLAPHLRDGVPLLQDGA
GDH-TPI counter-1 – GDH-TPI coupling enzyme inhibitors, primary screen, artefact control for M. tuberculosis FBA inhibitor project, biochemical, absorbance, full deck | 360,000 compounds, 1.2% hits | GDH-TPI coupled enzyme counterscreen, NADH absorbance | inhibition, % at 4.8 µM; in the data active = inhibition above about 30%;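 also: 0% = DMSO wells and 100% = wells lacking the enzyme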
BH1578 lux ind – inducers of Vibrio cholerae quorum light production without autoinducers, primary screen, BH1578 luxS cqsA deficient, single point; V. cholerae BH1578 lux reporter, luminescence, 6 h; activation, % at 18.7 µM; 350,000 compounds, 0.16% hits; AID 588436, 2011; in the data active = activation mostly above about 9.7%, no sharp cut-off
Rv3671c protease – Rv3671c serine protease inhibitors, primary screen, biochemical, fluorescence polarization, M. tuberculosis H37Rv; inhibition, % at 5.96 µM; 320,000 compounds, 0.048% hits; AID 2606, 2010; in the data active = inhibition above about 38%;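 also: extracellular domain of Rv3671c used as enzyme; 0% = enzyme with DMSO and 100% = no enzyme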
Mtb FBA inh conf – M. tuberculosis aldolase blockers, biochemical, fluorescence, strain H37Rv, confirmation. shares compounds with Mtb FBA inh. purified M. tuberculosis FBA, fluorescence read-out. inhibition, % at 1 µM. 5,600 compounds, 78% hits;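 also: 0% = vehicle wells and 100% = reference inhibitor wells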
GDH-TPI counter-2 – GDH-TPI coupling enzyme inhibitors, artefact control for M. tuberculosis FBA inhibitor project, biochemical, fluorescence, high throughput; shares compounds with Mtb FBA inh; GDH-TPI coupled enzyme counterscreen; inhibition, % at 1 µM; 5,600 compounds, 81% hits; AID 652141, 2013; in the data active = inhibition above about 10%
An asterisk follows results filed as active; i = inactive; . = not tested or not shown; + = active, no number. Rule as the data show it, unless noted: active = inhibition above about 27%; inactive = the rest.

SMILES | Mtb FBA inh | RecA splice inh | UGM FP inh | GDH-TPI counter-1 | BH1578 lux ind | Rv3671c protease | Mtb FBA inh conf | GDH-TPI counter-2
O=C(Oc1ccc(Br)cc1C(=S)N1CCCC1)c1ccccc1Cl | 1 | 2 | 2 | 2 | i | -7 | . | .
Cc1ccc(S(=O)(=O)Nc2cc(Cl)ccc2-n2cncn2)cc1 | 1 | . | -2 | 1 | 0 | -1 | . | .
CCCCc1cc(=O)oc2cc(C)cc(OCC(=O)N3C[C@H]4C[C@@H](C3)c3cccc(=O)n3C4)c12 | 42* | . | 4 | 13 | 0 | 0 | 51* | 38*
O=c1[nH]c(N/N=C/c2ccccc2)nc2ccccc12 | 56* | -6 | 0 | 15 | i | -5 | -5 | -5
COc1ccc(-c2oc3ncnc(NCCN4CCOCC4)c3c2-c2ccc(OC)cc2)cc1 | 12 | 4 | -1 | 12 | 3 | -4 | . | .
CCOC(=O)c1[nH]c2ccc(OC)cc2c1NC(=O)CCN1CCc2ccccc2C1 | 40* | 3 | -1 | 7 | 1 | 5 | 87* | 83*
CCOC(=O)C1=C(C)NC2=C(C(=O)CC(C)(C)C2)C1c1cccc(C)n1 (stereo unspecified) | 37* | -77 | 2 | -4 | i | -5 | 174* | 159*
COc1cc(NC(=O)NS(=O)(=O)c2ccc(C)cc2)cc(OC)c1 | -2 | -2 | -3 | 3 | i | 3 | . | .
N#Cc1nc(-c2ccc(Cl)cc2)oc1NCc1cccc2c1OCO2 | 27* | 0 | -2 | -4 | 0 | -5 | 110* | 89*
Clc1ccc2[nH]c3c(N4CCC5(CC4)OCCO5)ncnc3c2c1 | . | 0 | 1 | . | . | 1 | . | .
Cc1ccc(-n2c(N)c(C#N)c(-c3ccccc3)c(C#N)c2=O)cc1 | -1 | -1 | 2 | 29 | -1 | 2 | . | .
COc1ccc(-c2cc(=O)c3ccc(O)cc3o2)cc1OC | 54* | . | . | 25 | 0 | . | 6 | 4
Nc1cc(N)nc(SCC(=O)NCC(=O)Nc2ccc(F)c(F)c2F)n1 | -1 | . | 0 | -6 | i | 10 | . | .
CN(C)/C=C/C(=O)c1ccc(-n2cccc2)cc1 | 0 | 1 | -1 | 18 | -1 | -6 | . | .
CNc1cncc(-c2ccccc2CO)n1 | 73* | . | . | 25 | -2 | . | + | +
NC1=NC(=O)/C(=C\c2cccnc2)S1 | 1 | 2 | -1 | 20 | 0 | 9 | . | .
C=CCN(CC=C)Cc1c(O)ccc2c(=O)c(-c3ccccc3)coc12 | 53* | -1 | 3 | 15 | i | 1 | 34* | 27*
CC(=O)Nc1cccc(NC(=O)C(C)N2c3cccc4cccc(c34)S2(=O)=O)c1 (stereo unspecified) | -2 | 1 | -1 | 5 | 0 | -11 | . | .
O=C(Nc1ccc2ccccc2c1)c1cnccn1 | 2 | 5 | 2 | 10 | 1 | -9 | . | .
COc1ccccc1C(=O)NCCC(=O)NCC1CCCO1 (stereo unspecified) | -1 | . | 0 | -5 | -1 | -1 | . | .
O=C(Nc1ccc2oc(-c3cccnc3)nc2c1)c1ccco1 | 29* | -1 | -3 | 4 | i | -8 | -2 | -6
Cc1ccc(N=C2C(=O)Nc3ccccc32)cc1C | 4 | 4 | -1 | 8 | -1 | 7 | . | .
Cc1c(C)c2cc(Cl)c(OCC(=O)Nc3ccccn3)cc2oc1=O | 2 | . | . | -8 | 0 | . | . | .
Cc1csc(NC(=O)c2ccccc2O)n1 | 66* | 2 | -2 | 21 | i | 2 | 99* | 85*
